Source: PubChem
FMDV antiviral: foot and mouth disease virus antiviral activity | AID 1159524 | FMDV antiviral cell-based qHTS | Potency, µM (highest dose often 57.9 µM), most hits filed as inhibitors | actives 1.2% (n = 410,000); calls by dose curve; tested in HEK293T cells; also: read-out not given here; nearly all actives have a fitted effect of over 45% in size
HCMV antiviral: human cytomegalovirus inhibition; HFF cells, HCMV-luciferase reporter, 72 h; hits give low values; activity change, negative = inhibition, % at 57.5 µM; actives 4.5% (n = 410,000); AID 1259415; in the data active = activity change below about -60%; inconclusive = no clear call, values can overlap the other calls; inactive = above about -39%
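Luciferase read-out from HCMV-luciferase-infected HFFs (MOI 1 PFU/cell) 72 h post infection at 37C; compounds added after 16 h cell attachment; activity normalized between buffer-only basal and Salinomycin (10uM) inhibitor controls.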
LASV entry inh: inhibitors of Lassa virus binding or cell entry. Lassa virus pseudotype entry inhibition, cell reporter. Potency, µM (titrated, usually from 37.9 µM), usual class: inhibitors. actives 1.2% (n = 300,000). AID 540256; calls by dose curve; tested in HEK293 cells; also: nearly all actives have a fitted effect of over 50% in size
Marburg entry inh: blocks Marburg virus binding to or entry into cells. Marburg virus pseudotyped entry inhibition, cell reporter. Potency, µM (series often up to 37.8 µM), usual class: inhibitors. actives 1.8% (n = 300,000). AID 540276; calls by dose curve; tested in HEK293 cells
Large screens that a line does not name were inactive; ! = repeats disagree. Hits are enriched below; roughly 6.2% of the tested compounds scored in any of these assays.

COc1ccc(NC(=O)CN(C)CCOc2ccc(Cl)cc2)cc1OC	LASV entry inh inconclusive
CCCCNC1C(CC)C(CCC)C(C#N)(C#N)C1(C#N)C#N (stereo not drawn)	FMDV antiviral 32µM, LASV entry inh inconclusive, Marburg entry inh inconclusive (no result: HCMV antiviral)
[O-]/C(=C(\C(=S)Nc1ccc(SC(F)F)cc1)[n+]1ccccc1)c1ccc(Cl)cc1Cl	HCMV antiviral -63, LASV entry inh inconclusive, Marburg entry inh inconclusive
CCCCN(C)C(=O)C(Cc1ccccc1)NS(=O)(=O)c1ccc2c(c1)CCC(=O)N2 (stereo not drawn)	none (no result: LASV entry inh)
O=C(CSc1nccn1-c1ccc(F)cc1)Nc1ccc2c(c1)OCO2	HCMV antiviral inconclusive
COc1ccc2c(CNCc3cccs3)c(C(=O)O)n(Cc3ccc(F)cc3Cl)c2c1	none (no result: Marburg entry inh)
COC(=O)C1=C(C)N(Cc2cccc(C(F)(F)F)c2)C(=NCc2ccc(OC)cc2)NC1c1cccc(C(F)(F)F)c1 (stereo not drawn)	HCMV antiviral -98.9 (no result: FMDV antiviral, LASV entry inh, Marburg entry inh)
COc1ccc(S(=O)(=O)N2CCC(C(=O)NCc3ccncc3)CC2)cc1Cl	none
COc1ccccc1-c1cc(C(F)(F)F)nc(S(=O)(=O)CCCC(=O)O)n1	FMDV antiviral 25.1µM, Marburg entry inh inconclusive
CCc1c(C)sc2c1CCN(C(=O)Nc1ccccc1C(=O)OC)C2c1ccc(F)cc1 (stereo not drawn)	none (no result: Marburg entry inh)
Cc1ccccc1-c1nc(CN2CCC(C(=O)NCCCN3CCCC(C)C3)CC2)c(C)o1 (stereo not drawn)	HCMV antiviral -63.4, LASV entry inh inconclusive, Marburg entry inh inconclusive
CCOc1ccc(C(=O)c2cnc3ccc(Cl)cc3c2S(=O)(=O)c2ccc(C)cc2)cc1	FMDV antiviral inconclusive, Marburg entry inh inconclusive (no result: LASV entry inh)
CCN(CC(=O)NCc1ccccn1)S(=O)(=O)c1ccc(OC)cc1	none
Cc1cccc(N(CC(N)=O)S(C)(=O)=O)c1C	none
Cc1c(C)n(CCC#N)c2ccccc12	none
Cc1ccc(S(=O)(=O)N(C)C)cc1NC(=O)C(C)N(C)Cc1sccc1C (stereo not drawn)	FMDV antiviral 16µM, HCMV antiviral -61, Marburg entry inh inconclusive (no result: LASV entry inh)
Cc1ccc2c(c1)c(=O)c1ccccc1n2CCCC(=O)Nc1ccc(Cl)c(Cl)c1	none (no result: Marburg entry inh)
CCn1c(SCC(=O)Nc2ccc(N(C)C)cc2)nnc1C1CC1	none
COc1cc(-c2nnc(CSc3nc4ccccc4s3)o2)cc(OC)c1OC	none (no result: FMDV antiviral, HCMV antiviral, LASV entry inh)
CCCCC(=O)Nc1ccc(S(=O)(=O)N2CCCCC2c2cccnc2)cc1 (stereo not drawn)	HCMV antiviral inconclusive
Cn1c(SSc2ccc(-c3cccnc3)n2C)ccc1-c1cccnc1	FMDV antiviral inconclusive, LASV entry inh inconclusive, Marburg entry inh 13µM
CC1CN(S(=O)(=O)c2cccc(C(=O)NNC(=O)C(C)Oc3ccccc3F)c2)CC(C)O1 (stereo not drawn)	none
O=C(NCCCN1CCOCC1)C(=O)N/N=C/c1cccc2ccccc12	none
CCOC(=O)C1=C(CNCc2ccccc2)NC(=O)NC1c1ccc(C)cc1 (stereo not drawn)	HCMV antiviral -69.7
COC(=O)CCN1CCC(c2cc(-c3cccc(C(F)(F)F)c3)n[nH]2)CC1	HCMV antiviral inconclusive
CCN1CCN(Cc2ccc(NC(=O)c3cc(NC(=O)N4CCNC4=O)cc(OC)c3)cc2C(F)(F)F)CC1	FMDV antiviral inconclusive, HCMV antiviral -68.2! (no result: LASV entry inh, Marburg entry inh)
Cc1ccc(CN2CCN(Cc3cnn(-c4ccc(Cl)cc4)c3)CC2CCO)o1 (stereo not drawn)	Marburg entry inh inconclusive
NC(=O)c1ccsc1NC(=O)COC(=O)/C=C/c1ccccc1[N+](=O)[O-]	FMDV antiviral 32µM, Marburg entry inh inconclusive
CCOc1ccc(NC(=O)c2ccc(N3CC4CC(C3)c3cccc(=O)n3C4)c(N)c2)cc1 (stereo not drawn)	HCMV antiviral inconclusive (no result: LASV entry inh, Marburg entry inh)
CCN(C(=O)C1CCCN1S(=O)(=O)c1cccc2nsnc12)c1ccccc1 (stereo not drawn)	none (no result: LASV entry inh, Marburg entry inh)
CC1(C(=O)NCCc2ccccc2)Cc2c(-c3cccc(C(F)(F)F)c3)ccnc2O1 (stereo not drawn)	HCMV antiviral -61.9 (no result: LASV entry inh, Marburg entry inh)
C/C(=N\NC(=O)c1ccc2c(c1)OCO2)c1ccc(NS(C)(=O)=O)cc1	none
CC1Cc2cc(S(=O)(=O)NCCc3ccc(Cl)cc3)ccc2N1C(=O)C1CCC1 (stereo not drawn)	none (no result: Marburg entry inh)
COc1cccc(CN(C)C(=O)c2cccc(S(=O)(=O)N3CCN(c4ccccc4)CC3)c2)c1	FMDV antiviral inconclusive (no result: LASV entry inh, Marburg entry inh)
O=C(CN1CCN(c2ccc(Cl)cc2)CC1)NCc1ccccc1	LASV entry inh 6.3µM, Marburg entry inh inconclusive
O=C(c1n[nH]c2c1CCCC2)N1CCC(n2c(C3CCCO3)nc3ccccc32)CC1 (stereo not drawn)	none (no result: HCMV antiviral, LASV entry inh, Marburg entry inh)
CC(=O)C1(O)C(C)CC2C3CCC4CC(O)CCC4(C)C3=CCC21C (stereo not drawn)	none (no result: FMDV antiviral)
Cc1ccc2oc(-c3cc(NC(=O)c4cccs4)cc(C)c3O)nc2c1	none
CCc1cc(-c2n[nH]c(C)c2-c2nc3ccccc3n2C)c(O)cc1O	FMDV antiviral inconclusive, HCMV antiviral -71.4, LASV entry inh inconclusive, Marburg entry inh inconclusive
c1ccc(CN2CCC3(CCCc4ccccc43)CC2)cc1	FMDV antiviral inconclusive, LASV entry inh inconclusive, Marburg entry inh 6.3µM
Cc1ccc(C)c(COC(=O)c2cc(S(=O)(=O)N3CCCCC3)ccc2N2CCOCC2)c1	LASV entry inh 7.1µM, Marburg entry inh inconclusive
O=C(CCN1C(=O)c2ccccc2S1(=O)=O)Nc1ccc(Cl)cc1	HCMV antiviral -78
CCCNS(=O)(=O)c1ccc(CCC(=O)N2CCN(c3ccc(F)cc3)CC2)cc1	FMDV antiviral inconclusive, HCMV antiviral -65
COC(=O)C1CC(c2c(OC)cc(OC)cc2OC)=NO1 (stereo not drawn)	none
CC(=O)NN1C(=O)/C(=C\c2ccc(C)cc2)SC1=S	none
CC(/C=C1\SC(=O)N(CCCC(=O)O)C1=O)=C\c1ccccc1	FMDV antiviral 0.89µM, HCMV antiviral -89, LASV entry inh 0.79µM, Marburg entry inh 0.5µM
COc1cccc(NC(=O)CCNS(=O)(=O)c2ccc3c(c2)CC(C)N3C(=O)C2CC2)c1 (stereo not drawn)	HCMV antiviral -71 (no result: LASV entry inh, Marburg entry inh)
CCCN1CCc2cc(O)cc3c2[C@H]1Cc1ccc(O)c(O)c1-3	Marburg entry inh 35µM!
Cc1nn(CC(=O)NCc2cccs2)c(=O)c2nn(-c3ccccc3)c(C)c12	HCMV antiviral -71
Cc1cccc(C)c1Nc1nnc(SCC(=O)NC(=O)c2cccn2C)s1	none
COc1ccc(NC(=O)CSC2=Nc3ccccc3C3=NC(CCC(=O)NCc4cccs4)C(=O)N23)cc1 (stereo not drawn)	HCMV antiviral -73 (no result: Marburg entry inh)
Cc1ccc2cccc(S(=O)(=O)N3CCCc4ccccc43)c2n1	HCMV antiviral -65.0 (no result: LASV entry inh, Marburg entry inh)
Cc1ccc(OCCN2CCN(c3ncnc4sc(C)c(C)c34)CC2)cc1	FMDV antiviral inconclusive, HCMV antiviral -98.8, LASV entry inh inconclusive, Marburg entry inh inconclusive
CCCCCC(=O)Nc1cc(S(=O)(=O)N2CCOCC2)ccc1N1CCCCC1	Marburg entry inh inconclusive
COc1ccc(-c2nc3cc(NC(=O)CSc4ccc(C)cc4)ccc3o2)cc1	LASV entry inh inconclusive, Marburg entry inh inconclusive
CCn1c(=O)cc(SCC(=O)Nc2cccc(SC)c2)c2ccccc21	FMDV antiviral 20µM, LASV entry inh inconclusive
O=C(CSc1n[nH]c(=O)n1C1CC1)Nc1ccccc1	none (no result: LASV entry inh, Marburg entry inh)
COC(=O)C1=C(C)N(Cc2ccccc2)C(=NCC2CC2)NC1c1cccc(C(F)(F)F)c1 (stereo not drawn)	none (no result: FMDV antiviral, HCMV antiviral, LASV entry inh)
